# An excerpt weighted towards active compounds, which were near 11% of everything screened.
# NS1 inh: qHTS Assay for Inhibitors of Influenza NS1 Protein Function | 0.4% of 270,000 active | Potency, µM (doses to about 46.1 µM); calls by dose curve; further: actives are rising curves; nearly all actives have a fitted effect of over 50% in size
#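 Growth recovery, yeast-based: influenza A NS1 expressed in S. cerevisiae causes slow growth, and suppressors are detected by OD600. The parent strain without NS1 is used as positive control.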
# Pf growth 96h: Primary qHTS for delayed death inhibitors of the malarial parasite plastid, 96 hour incubation | P. falciparum luciferase reporter growth, 96 h | Potency, µM (doses to about 28.7 µM), actives largely listed as inhibitors | 6.9% of 320,000 active
#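 96 h incubation, 37 C, 5% CO2, of luciferase-reporter P. falciparum-infected RBCs (2% hematocrit, 0.05% parasitemia final) with test compounds; endpoint luminescence.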
# Pf growth 48h: Primary qHTS for delayed death inhibitors of the malarial parasite plastid, 48 hour incubation; AID 504832, 2011; P. falciparum luciferase growth in erythrocytes, 48 h; Potency, µM (series often up to 28.7 µM), usual class: inhibitors; 5.9% of 310,000 active
#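 A one-generation exposure of luciferase-tagged malaria parasites in RPMI 1640/Albumax erythrocyte culture, 37 C and 5% CO2. Inhibition is inferred from decreased luminescence after adding detection reagent.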
# Sm TGR inh: qHTS Assay for the Inhibitors of Schistosoma Mansoni Peroxiredoxins; 3% of 360,000 active; Schistosoma mansoni thioredoxin glutathione reductase (TGR), Q962Y6; Potency, µM (top dose mostly 114 µM), usual class: inhibitors; AID 485364, 2010; purified TGR, DTNB reduction, TNB absorbance 405 nm; further: nearly all actives have a fitted effect of over 60% in size
#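 First, TGR (20 nM dispensed) and NADPH were mixed with compound. Second, a 15 min room-temperature incubation followed. Third, further NADPH and then DTNB were added to start the reaction. Finally, TNB absorbance was monitored kinetically.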
# AMA1-RON2 inh: qHTS for Inhibitors of AMA1-RON; Towards Development of Antimalarial Drug Lead: Primary Screen | Potency, µM (highest dose often 58.2 µM), hits mostly inhibitors | 0.2% of 360,000 active | AlphaScreen AMA1-biotinylated RON2 peptide binding; further: nearly all actives have a fitted effect of over 45% in size
#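 AMA1 (3D7) with his tag at 25 nM final met compounds first, then biotinylated RON2 peptide at 25 nM; detection used donor plus acceptor beads, 10 µg/mL apiece, read by AlphaScreen after 30 min at room temperature.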
# A number is an active result; - = inactive; ? = inconclusive; . = no result shown; ! = repeats disagree; [ ] = remark or other dose. Unless noted, the call rests on the fitted dose curve; in most records, active means well fitted curve in the direction sought with a large enough effect; inconclusive means small, poorly fitted or top-dose-only effect, or another doubt; inactive means no such curve, though single readings can be large; an effect the other way counts as inactive or inconclusive.
SMILES,NS1 inh,Pf growth 96h,Pf growth 48h,Sm TGR inh,AMA1-RON2 inh
CC(C)Oc1ccc(C(=O)N2CCN(C(=O)c3ccco3)CC2)cc1,-,10.4µM,-,-,-
Cc1ccc(SC(=O)c2c(C)noc2-c2cc(C)on2)cc1,-,-,-,7.9µM,-
CCCCCc1cc(=O)oc2c(C(CCN3CCN(c4ccccc4)CC3)c3ccc4c(c3)OCO4)c(OC)cc(OC)c12 (stereo not given),?,5.2µM,7.4µM,-,-
CC(C)c1ccc(S(=O)(=O)Nc2cc3c(cc2NCc2ccccc2)n(C)c(=O)n3C)cc1,.,.,.,-,.
CCOC(=O)C1CCCN(C(=O)c2cc3c(=O)n(C)c4ccccc4c3s2)C1 (stereo not given),.,.,.,-,.
CC1(C)CN(CCc2ccccc2)C(=O)[C@H]1CC(=O)Nc1ccccc1,.,.,.,.,-
Nc1nn(-c2ccccc2)nc1C(=O)OCc1ccccc1F,.,1µM,-,-,.
COc1ccc(NS(=O)(=O)c2ccc(C)c(C(=O)N3CCC3)c2)cc1,.,-,-,?,-
CCCCC(=O)Nc1cccc(-c2nc3ncccc3o2)c1,-,12µM,?,-,-
COc1ccc(CNC(=O)C(c2ccco2)N(Cc2cccs2)C(=O)Cc2cccs2)cc1 (stereo not given),-,?,?,?,-
O=C1c2ccccc2S(=O)(=O)N1CC(O)COc1ccc(Br)cc1 (stereo not given),-,-,-,-,-
CCOc1cc(C#N)c(NC(=O)c2ccc(OC)c(S(=O)(=O)N3CCN(c4ccccc4)CC3)c2)cc1OCC,.,.,.,-,.
COC(=O)Nc1sc2c(c1C(N)=O)CCCCCC2,-,.,-,-,-
Cc1ccc(C)c(OC(=O)CSc2nnc(CNC(=O)c3ccccc3)o2)c1,.,.,.,-,.
CCOC(=O)CNC(=O)N1CCCC(C(=O)c2ccc3c(c2)OCO3)C1 (stereo not given),-,12µM,-,-,-
CCN(C(=O)COC(=O)c1ccccc1SCC(=O)N1CCCC1)C1CCS(=O)(=O)C1 (stereo not given),.,-,-,-,-
Nc1[nH]c(C(=O)c2ccccc2)c(-c2ccc(Cl)c(F)c2)c1C(=O)NCCc1c[nH]c2ccccc12,.,.,.,.,-
Cc1cccc(NC(=S)NCCC(C)C)c1,-,12µM,?,-,-
Cc1cc(O)c(C(C)C)cc1N=Cc1ccccc1O,-,?,?,4µM,-
COc1cccc(NC(=O)Cn2c(=O)n(Cc3ccc4c(c3)OCO4)c(=O)c3oc4ccccc4c32)c1,.,.,.,-,.
CCOC(=O)c1[nH]c(C)c(CCC(=O)Nc2cc(Cl)c(OC)cc2OC)c1C,.,.,.,-,.
CC1(C)Cc2c(c(N3CCOCC3)nc3sc4c(NCc5ccccc5)nnnc4c23)CS1,-,1µM,.,-,-
CCOC(=O)c1c(-n2c(C)cc(/C=C3/C(=O)NC(=O)N(CC)C3=O)c2C)sc2c1CCCC2,.,.,.,.,-
COC(=O)c1c(C)[nH]c(C(=O)CN(C)CC(=O)Nc2cccc(F)c2)c1C,.,-,-,-,-
Cc1cccc(-n2c(SCC(N)=O)nc3c(c2=O)C2(CCCC2)Cc2ccccc2-3)c1,-,-,-,-,-
SMILES,NS1 inh,Pf growth 96h,Pf growth 48h,Sm TGR inh,AMA1-RON2 inh
CCOc1ccc(-c2cn3c(n2)sc2cc(C(=O)NCCc4ccc(OC)c(OC)c4)ccc23)cc1,.,.,.,-,.
COc1ccccc1C(=O)COC(=O)C1CCN(S(=O)(=O)c2ccc(C)c(C)c2)CC1,.,-,-,-,-
O=C(O)Cc1ccc(C(=O)c2ccccc2)s1,-,-,.,-,-
NC(=O)[C@@H]1CCCN1Cc1nc(-c2ccc(C(F)(F)F)cc2)no1,-,?,-,-,-
O=[N+]([O-])c1cc(-c2nc(-c3ccccc3)no2)ccc1NC1CCCCC1,.,.,.,-,.
CSc1nc(S(=O)(=O)c2ccc(C)cc2)c(Cl)s1,.,?,11.7µM,-,-
Cc1ccc(OCc2nc3c4c(ncn3n2)-c2ccccc2CC42CCCC2)cc1,-,15µM,?,-,-
COc1ccccc1C1c2ccc3ccccc3c2Oc2ncn(CCN(C)C)c(=N)c21 (stereo not given),-,2.33µM,3.29µM,-,-
COCCn1c(-c2ccc(SC)cc2)nc2c1c(=O)[nH]c(=O)n2CC(C)C,-,-,-,-,-
C/C(=N\NC(=S)NC(C)C)c1ccco1,.,?,?,3.98µM,-
COc1ccc(-c2nc(CN3CCN(C(=O)c4ccco4)CC3)c(C)o2)c(F)c1,-,?,?,50µM,-
CN(c1nc2ccccc2[nH]c1=O)C1CCCCC1,-,?,?,-,-
COc1ccccc1N1CCN(C(=O)CCNS(=O)(=O)c2ccc(Br)s2)CC1,-,-,-,-,-
CCOC(=O)c1ccccc1NC(=O)N1CCC(CN2CCOCC2)CC1,.,.,.,-,.
COc1ccc(Cn2c(=O)[nH]c3cc(C(=O)N4CCN(c5ccccc5F)CC4)ccc3c2=O)cc1,-,11.7µM,11.7µM,-,-
COc1ccc(-c2cn(-c3ccc(SC(F)F)cc3)c3[n+]2CCC3)cc1OC,-,?,?,-,-
NC(N)=NCCCC(NC(=O)c1ccccc1)C(=O)Nc1ccc2ccccc2c1 (stereo not given),.,10µM,?,-,-
CCC(COC)NC(=O)CCc1nnc(Cc2c[nH]c3ccccc23)o1 (stereo not given),-,13.1µM,-,?,-
Oc1ccc2ccccc2c1CN1CCN(c2ccccc2F)CC1,-,-,?,11µM,-
O=c1[nH]c(/C(Cl)=C/c2cc(Cl)ccc2O)nc2cc(Cl)ccc12,-,9.3µM,-,-,-
O=C1N(c2ccccc2C(F)(F)F)O[C@]1(c1ccccc1)C1CCCC1,.,1.3µM,1.7µM,-,-
N#CC1=C(SCc2ccccc2)NC(=O)CC1c1ccco1 (stereo not given),-,?,-,35µM,-
CCc1ccc(-c2csc3[n+]2CCN3C(C)=O)cc1,-,?,2.94µM,-,-
COc1cccc(-n2c(=O)c3c(C)c(C)sc3n(CC(=O)NCCc3ccc(OC)c(OC)c3)c2=O)c1,.,.,.,-,.
CC(=O)c1ccc(Nc2c3c(c(C#N)c4nc5ccccc5n24)CCC3)cc1,-,-,3.3µM,-,.
CC(C)CCNCC(=O)NC(c1ccccc1)c1ccccc1,-,-,?,-,-
CCOc1ccc(-c2[nH]ncc2-c2ccc(Cl)cc2)c(O)c1,-,3.3µM,8.3µM,-,-
Cc1[nH]c(=S)c(C#N)c(-c2ccccc2)c1C(=O)Nc1ccccc1,-,-,-,-,-

# Screening results from PubChem.
